Measured values published in ChEMBL document CHEMBL3433997, “St. Jude Leishmania screening dataset” (2016).

Each compound was assayed against Hexose transporter 1 (Plasmodium falciparum) (UniProt O97467) (assay: ST_JUDE_LEISH: Cytotoxicity at 2uM final concentration against transgenic Leishmania Mexicana promastigotes LmPfHT that are glucose transport deficient and complemented with the Plasmodium falciparum hexose transporter. Activity is measured by DNA content using SYBR green in vitro).
Assay type: functional
`O=C(Nc1ccc(C(=O)N2CCN(CCN3CCN(c4cccc(C(F)(F)F)c4)CC3)CC2)cc1)c1ccc(OC(F)(F)F)cc1` gave an inhibition of 0.14%. `COc1ccc(Nc2ncc3c(-c4cccc(NC(=O)Cc5cccc(F)c5)c4)c[nH]c3n2)cc1OC` showed an inhibition of 3.23%. For `CCCCN(CCCC)CCOc1cc2c(cc1OC)CCN2C(=O)/C=C/c1ccccc1Cl`, the inhibition was 1.58%. `O=C(NCCN1CCCC1)c1ccc(-c2ccc(-c3nc4cc(C(F)(F)F)ccc4[nH]3)s2)cc1` showed an inhibition of 2.28%. With `CCCNCc1ccc(-c2ccc(CN(CCOC)C(=O)/C=C/c3ccccc3C)cc2)nc1` the inhibition was 6.69%. `COCCOc1cc(C)c(C2CCN(CCCCNC(=O)c3ccc(NC(=O)c4ccc(Cl)cc4)cc3)CC2)cc1C` showed an inhibition of 7.14%. Work on `COc1cc2c(cc1OC)CC(NCCCCCCNCCc1ccc(Cl)cc1)CC2` (stereo not given) yielded an inhibition of -1.16%. For `c1ccc(-c2[nH]c3ccccc3c2CN2CCC(N3CCCCC3)CC2)nc1`, the inhibition was -0.46%. Compound `Oc1ccc(CCNc2nc(NCc3ccccc3Oc3ccc(C(F)(F)F)cc3)nc(N3CCNCC3)n2)cc1` has an inhibition of -1.74%. In the case of `CC(=O)Nc1ccc(C(=O)N2CCN(c3ccnc4cc(Cl)ccc34)CC2)cc1`, the inhibition is reported as -0.89%. `Cc1nc(C)c(-c2ccc(S(=O)(=O)c3ccc(Cl)cc3)cc2)c(O)c1Br` gave an inhibition of 4.53%. `O=C(OCC1CCN(Cc2ccccc2)C1)c1ccc(Cl)cc1` (stereo not given) gave an inhibition of 1.6%. For `CCn1c(-c2nonc2N)nc2c(Cl)ncc(O[C@H](CCN)c3ccccc3F)c21`, the inhibition was 48.5%. `CN1CCN(c2ccnc3cc4c(cc23)N(C(=O)Nc2ccc3c(c2)CCCC3=O)CC4)CC1` gave an inhibition of 1.56%. In the case of `O=C(NC1CCN(c2ccnc(Nc3ccc(F)cc3)n2)C1)c1cc2ccccc2s1` (stereo not given), the inhibition is reported as 1.57%.
